“And” between values parts separate entries of the source, which are not always exact repeats. Equal values may be shown once. About 2,000 (36%) of roughly 5,500 compounds were called active. Not shown: some 18% with an inconclusive outcome. Rule as the data show it: active = normalized growth mostly below about 0.91 (no sharp cut-off); inconclusive = no clear call, values can overlap the other calls; inactive = mostly above about 0.92. This is one part of the list.
Test: chemical genetic growth profiling, strain panel (AID 1159580);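 also: tested at 20 µM; growth read once vehicle control cultures reached saturation at 30 °C; 1 = growth at the plate median or of vehicle wells; lower values mean less growth of the strain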
Settings: S. cerevisiae deletion strains, growth OD

Measured: normalized growth

COc1cc(O)c(C(=O)O)c(O)c1
inactive: locus YAL013W, strain DEP1, hits give low values 1 | locus YAL021C, strain ccr4, hits give low values 0.992 | locus YAL026C, strain drs2, hits give low values 0.995 | locus YAL030W, strain snc1, hits give low values 0.99 | locus YBL061C, strain skt5, hits give low values 1 | locus YBR009C, strain hhf1, hits give low values 1 | locus YBR021W, strain FUR4, hits give low values 1.02 | locus YBR023C, strain chs3, hits give low values 0.998 | locus YBR171W, strain sec66, hits give low values 0.971 | locus YBR229C, strain ROT2, hits give low values 0.995 | locus YBR231C, strain swc5, hits give low values 1 | locus YBR279W, strain paf1, hits give low values 0.998 | locus YCL011C, strain gbp2, hits give low values 0.988 | locus YCL016C, strain dcc1, hits give low values 0.991 | locus YCL029C, strain bik1, hits give low values 1.01 | locus YCL061C, strain MRC1, hits give low values 0.979 | locus YCL069W, strain vba3, hits give low values 0.99 | locus YCR088W, strain abp1, hits give low values 0.984 | locus YDL005C, strain med2, hits give low values 0.976 | locus YDL035C, strain GPR1, hits give low values 1.02 | locus YDL040C, strain nat1, hits give low values 0.999 | locus YDL074C, strain BRE1, hits give low values 1.02 | locus YDL101C, strain DUN1, hits give low values 1 | locus YDL134C, strain PPH21, hits give low values 1 | locus YDL185W, strain tfp1, hits give low values 0.949 | locus YDL192W, strain arf1, hits give low values 1.02 | locus YDR001C, strain nth1, hits give low values 0.98 | locus YDR069C, strain doa4, hits give low values 1.01 | locus YDR101C, strain arx1, hits give low values 1.01 | locus YDR137W, strain rgp1, hits give low values 0.974 | locus YDR150W, strain NUM1, hits give low values 1 | locus YDR159W, strain sac3, hits give low values 1.01 | locus YDR162C, strain NBP2, hits give low values 1.01 | locus YDR195W, strain ref2 0.987 | locus YDR297W, strain sur2, hits give low values 1 | locus YDR318W, strain mcm21, hits give low values 1.02 | locus YDR334W, strain swr1, hits give low values 0.999 | locus YDR335W, strain msn5, hits give low values 0.992 | locus YDR388W, hits give low values 1 | locus YDR392W, strain spt3, hits give low values 1.01 | locus YDR502C, strain sam2, hits give low values 0.998 | locus YEL003W, strain gim4, hits give low values 1 | locus YEL037C, strain rad23, hits give low values 0.985 | locus YEL061C, strain CIN8 (second series), hits give low values 0.981 | locus YEL061C, strain CIN8, hits give low values 1 | locus YER015W, strain faa2, hits give low values 0.99 | locus YER016W, strain bim1, hits give low values 0.989 | locus YER110C, hits give low values 1.02 | locus YER111C, strain swi4, hits give low values 0.987 | locus YER155C, strain BEM2 (second series), hits give low values 0.978 | locus YER155C, strain BEM2, hits give low values 0.987 | locus YER167W, strain BCK2, hits give low values 1.03 | locus YFR010W, strain ubp6, hits give low values 1.01 | locus YGL078C, strain dbp3, hits give low values 0.973 | locus YGL086W, strain mad1, hits give low values 1.01 | locus YGL167C, strain pmr1, hits give low values 0.989 | locus YGL173C, strain kem1, hits give low values 0.997 | locus YGL227W, strain vid30, hits give low values 0.982 | locus YGL240W, strain doc1, hits give low values 0.995 | locus YGL248W, strain PDE1, hits give low values 1.01 | locus YGL253W, strain hxk2, hits give low values 0.979 | locus YGR078C, strain PAC10, hits give low values 1.01 | locus YGR135W, strain pre9, hits give low values 1.01 | locus YGR229C, strain SMI1, hits give low values 1.02 | locus YGR252W, strain gcn5, hits give low values 1 | locus YHR013C, strain ard1, hits give low values 0.998 | locus YHR027C, strain rpn1, hits give low values 0.978 | locus YHR030C, strain SLT2, hits give low values 0.996 and 0.881 | locus YHR079C, strain IRE1 (second series), hits give low values 1.01 | locus YHR094C, strain hxt1, hits give low values 0.997 | locus YHR129C, strain ARP1, hits give low values 0.991 | locus YHR142W, strain chs7, hits give low values 1.01 | locus YHR200W, strain rpn10, hits give low values 1 | locus YIL066C, strain RNR3, hits give low values 0.993 | locus YIL073C, strain SPO22, hits give low values 1.09 | locus YIL125W, strain kgd1, hits give low values 0.979 | locus YIR030C, strain dcg1, hits give low values 1.01 | locus YJL092W, strain hpr5, hits give low values 0.966 | locus YJL095W, strain BCK1 (second series), hits give low values 0.998 | locus YJL095W, strain BCK1, hits give low values 1 and 0.914 | locus YJL115W, strain asf1, hits give low values 0.979 | locus YJL129C, strain trk1, hits give low values 1 | locus YJL134W, strain LCB3, hits give low values 0.993 | locus YJL154C, strain vps35, hits give low values 0.976 | locus YJL164C, strain tpk1, hits give low values 1.02 | locus YJL166W, strain qcr8, hits give low values 1 | locus YJL168C, strain set2, hits give low values 0.993 | locus YJL187C, strain SWE1 (second series), hits give low values 1.01 | locus YJL187C, strain SWE1, hits give low values 0.996 | locus YJR043C, strain POL32, hits give low values 1.04 | locus YJR066W, strain TOR1, hits give low values 0.841
active: locus YHR079C, strain IRE1, hits give low values 0.839

Source: PubChem BioAssay AID1159580 (chemical genetic matrix, 2015)
